# Screen size: about 68,000 compounds; about 2,700 (4%) showed an effect of 50% or more. The sample as a whole holds a higher share of strong results than the screen did.
# System: Plasmodium berghei
# Assay: Screen against P. berghei liver stage (PbLuc), transformed with Luciferase, at 2uM
# Format: functional, HepG2
# Details: tested at 2 uM
row,Compound,INHIBITION [%]
1,O=C(c1ccco1)N1CCOCC2(C1)CN(c1ccccc1)C(=O)CO2 (stereo not given),16.48
2,NC(=O)C1(CNCc2csc(-c3cccs3)n2)CCOCC1,36.28
3,Cc1cc(S(=O)(=O)Nc2onc(C)c2C)sc1C,36.28
4,Cc1nccc(N2CCCC(C)(C(=O)NC3CCCC3)C2)n1 (stereo not given),1.42
5,COCCC(=O)N1CCCC1c1nccc(C)n1 (stereo not given),-17.21
6,CC(=O)N1CCN(C(=O)Cc2cnc(-c3c(Cl)cccc3Cl)s2)CC1,25.61
7,CN(C)c1ccc(CNC(=O)NCCc2ccccn2)cn1,11.2
8,CC(=O)c1cccc(NS(=O)(=O)c2cc(C)c(C(=O)O)s2)c1,-18.41
9,CC(C)CN1C[C@@H]2C(=O)NC3(CCN(C(=O)c4cccnc4)CC3)[C@@H]2C1,14.47
10,CC(C)CN1CCN(C(=O)Nc2cc(C(F)(F)F)c[nH]c2=O)CC1,54.85
11,CN(C)CCN(Cc1ccsc1)C(=O)C1=NNC(=O)CC1,31.51
12,CC(=O)N(Cc1noc(C)n1)C1CCN(Cc2ncc(C(C)C)o2)C1 (stereo not given),8.06
13,Fc1ccc(OCCNC2CCN(Cc3ccncc3)CC2)c(F)c1,4.19
14,Cc1ccc(Nc2nccc(C3CCCN(CC(=O)N(C)C)C3)n2)nc1 (stereo not given),-28.81
15,Fc1ccc(OCCNC2CCN(Cc3ccccn3)CC2)c(F)c1,-31.26
16,COc1ccc(C(=O)NC2CC2)c(OC2CCN(C(C)CO)CC2)c1 (stereo not given),-8.53
17,CC1(C)CN(C(=O)Nc2cc(C(F)(F)F)c[nH]c2=O)CCO1,33.92
18,O=C(CCc1cc(F)ccc1F)NS(=O)(=O)c1ccc2c(c1)OCCO2,66.28
19,Cc1ccc(C(=O)N(Cc2cccc(F)c2)C2CC2)c(=O)[nH]1,63.46
20,NCC1(c2cccc(C(F)(F)F)c2)CCC1,39.97
21,CCN(CC)S(=O)(=O)N1C[C@H]2CC[C@@H](C1)N(Cc1cscn1)C2=O,31.51
22,Fc1cnc(N2CCn3c(CN4CCCC4)nnc3C2)nc1,-55.08
23,CC(C)NC(=O)N1CCCC(c2nnc(CN3CCOCC3)n2C)C1 (stereo not given),10.02
24,O=C(Cc1cnc(-c2c(Cl)cccc2Cl)s1)N1CCOCC1,56.75
25,CCCSc1ccccc1NC(=O)N1CCC(N2CCSCC2)CC1,27.05
26,CC(=O)N1CCCC(c2ccnc(Nc3cnccn3)n2)C1 (stereo not given),-39.95
27,CCc1cccc(NS(=O)(=O)c2cc(C)c(C(=O)O)s2)c1,58.69

row,Compound,INHIBITION [%]
1,COCc1cn(CC2CCN(Cc3nc(C)c[nH]3)CC2)nn1,-37.15
2,CC(CO)NC(=O)Nc1ccc(COC2CCCC2)cc1 (stereo not given),31.97
3,CC(C)CCN1CCNC(=O)C1CC(=O)NCCc1cc(O)ncn1 (stereo not given),17.99
4,CN(CCN1CCCCCC1)C(=O)c1c(O)cccc1O,-46.57
5,COCCCN1C(=O)CC(N2CCN(c3ccc(F)cc3)CC2)C1=O (stereo not given),1.37
6,CCc1n[nH]c(C2CN(C(=O)CCn3ccccc3=O)CCO2)n1 (stereo not given),-27.5
7,CC(C)NC(=O)CN(C1CC1)C(C)C1CC1 (stereo not given),-26.26
8,Cc1cc(CN(C)C(=O)NCc2ccnc(SC(C)(C)C)c2)no1,14.69
9,CC(SCC(=O)N(C)CC(=O)NC1CC1)c1ccccc1F (stereo not given),-16.7
10,Cc1n[nH]c(C)c1CCCN(C)Cc1c[nH]nc1-c1ccc(F)cc1,-87.47
11,O=C(c1ccc(=O)[nH]n1)N1CCc2ccccc21,54.52
12,COCc1cc(N(C)Cc2cnccn2)nc(C(C)(C)C)n1,10.03
13,CN(Cc1cnn(C)c1)C1CCCN(Cc2noc(C3CC3)n2)C1 (stereo not given),22.75
14,CC(C)(C)c1ccc2c(c1)CCN2C(=O)c1ccc(=O)[nH]n1,-6.69
15,CC(C)S(=O)(=O)NCC(Cc1cccc(F)c1)N1CCNC1=O (stereo not given),53.44
16,CCc1ncc(CN2C[C@@H]3CC[C@H]2CN(C(=O)C2CCC2)C3)cn1,12.3
17,CCOCCC(=O)N1CCc2cccc(S(=O)(=O)N3CCOCC3)c2C1,23.82
18,CN(Cc1cccnc1)C1CC2(CCN(Cc3ccccn3)CC2)C1,27.9
19,O=C(c1nc(Cc2c[nH]c3ccccc23)no1)N1CCCCC1,-7.02
20,Cc1ncoc1C(=O)N1CC[C@@]2(C[C@H](NS(C)(=O)=O)CCO2)C1,-43.98
21,CCc1nc(C2CCCN(C(=O)c3ccc4[nH]nnc4c3)C2)no1 (stereo not given),38.72
22,Cc1nn(C)c(N2CCOCC2)c1CNCC1CCN(C2CC2)C1 (stereo not given),59.03
23,O=C(C1CCCC1)N1CCC2(CC1)OCCO2,-29.58
24,COc1cccc(N2CCN(CC[C@H](O)c3ccccc3)CC2=O)c1,61.75
25,OC[C@H]1CN(Cc2c(Cl)cncc2Cl)C[C@H]1CN1CCCC1,72.91
26,Cc1ccc(N2CC3(COCCN(Cc4nccs4)C3)OCC2=O)s1 (stereo not given),58
27,Nc1nnc(C2CC(=O)N(c3ccccc3)C2)s1 (stereo not given),74.36

row,Compound,INHIBITION [%]
1,CCS(=O)(=O)CC(C)N(C)C(=O)NCCc1cccc(F)c1F (stereo not given),-4.09
2,Cc1ccc(CN2C[C@@H]3CCN(Cc4cccnc4)C(=O)[C@H]3C2)s1,41.38
3,COCCN1CCOCC12CCN(C(=O)c1ccncc1)CC2,-41.59
4,CC(NC(=O)CCn1cccn1)c1ccc2c(c1)OCCO2 (stereo not given),-17.31
5,OC[C@H]1CN(Cc2c(Cl)cncc2Cl)C[C@H]1CN1CCCCCC1,-34.9
6,Cn1nc(Br)c2c(NCCCS(N)(=O)=O)ncnc21,-5.61
7,CC(C)CN1CCC2(CCN(Cc3ccoc3)CC2)C1=O,44.43
8,CCCc1nn(C2CCN(C3CC3)C2=O)c(=O)o1 (stereo not given),-8.5
9,CCCC(C)NC(=O)c1ccc(-c2ccco2)[nH]c1=O (stereo not given),-1.87
10,COc1c(C2CCCN2C(=O)c2csc(C3CC3)n2)c(C)nn1C (stereo not given),15.13
11,O=C1COC2(COCCN(c3cnccn3)C2)CN1c1cccc(F)c1 (stereo not given),50.81
12,CCc1nnc2n1CCN(CC(=O)Nc1cc(C)on1)C2,13.91
13,CCC[C@H]1CN(S(=O)(=O)c2ccccc2)C[C@@H]1N,24.12
14,Cn1cnc(S(=O)(=O)Nc2cc(C(N)=O)ccc2Cl)c1,-53.5
15,COc1ccc2nnc(CCC(=O)Nc3nc4c(s3)CCCCC4)n2n1,48.59
16,Cc1nc(C2CCCN(C(=O)c3ccc(Cl)cn3)C2)no1 (stereo not given),-29.54
17,CNS(=O)(=O)c1ccc(C(=O)NCc2ccnc(OC)c2)cc1,27.44
18,Cn1cc(CN2CCCC(CCc3ccc(F)cc3F)C2)cn1 (stereo not given),69.71
19,Cc1cccc(N2CC3(COCCN(c4ccncn4)C3)OCC2=O)c1 (stereo not given),7.33
20,CCc1nnc2n1CCN(CC(=O)Nc1cc(C)nn1C)C2,12.81
21,CC(C)c1ncncc1C(=O)N1CCN(Cc2cccnc2)CC1,33.61
22,CN(Cc1ccc2c(c1)OCO2)C(=O)C1CC(c2cccc(F)c2)=NO1 (stereo not given),53.68
23,CCNC(=O)[C@@H]1C[C@@H](NC(=O)CSC)CN1Cc1ccncc1,16.05
24,CC(=O)N(Cc1ncc(C)o1)C1CCN(Cc2cccnc2)C1 (stereo not given),41.72
25,O=S(=O)(Cc1ccccc1)c1nnc(N2CCOCC2)s1,52.08
26,CN1CCC(NC(=O)Nc2cnn(-c3ccccc3Cl)c2)C1=O (stereo not given),15.75
27,O=C(O)c1c(-c2ccoc2)ncc2c1CCN(C1CCOC1)C2 (stereo not given),55.52

row,Compound,INHIBITION [%]
1,COCC(=O)N1CCc2cccc(S(=O)(=O)N3CCOCC3)c2C1,13.24
2,CN(Cc1noc(C2CC2)n1)C1CCN(CCc2cccs2)C1 (stereo not given),30.88
3,CCC(=O)NCc1cc(Br)c(OC)c(OC)c1,-11.19
4,CSCC(=O)Nc1cccc(Oc2ccccn2)c1,-7.6
5,CN(C)CCNc1cc(-c2ncccc2Cl)c2cc[nH]c2n1,10.22
6,CC(C)c1cnc(CN(C)C2CCN(CCCc3cnn(C)c3)C2)o1 (stereo not given),59.23
7,CC(C)Nc1cccc(CNC(=O)N2CCC(N3CC=CC3)C2)c1 (stereo not given),58.34
8,O=C1CC2(CCN(Cc3cccnc3)C2)CN1c1cccc(F)c1 (stereo not given),38.49
9,CN1CCC(N(C)CCC(=O)N2CCC(Cc3ccc(F)cc3)CC2)C1 (stereo not given),20.36
10,Cc1cn(CC(=O)Nc2cc(C(C)(C)C)nn2C)cn1,53.66
11,Cc1ccc2cc(CN(C)Cc3nccs3)c(=O)[nH]c2c1,-0.38
12,Cc1cnn(CC(C)Nc2nc(C)cc(N(C)C)n2)c1 (stereo not given),-28.68
13,COc1cccc(C(O)CN2CCN(C(=O)c3ccsc3)CC2)c1 (stereo not given),38.49
14,CCN(CC)CCNC(=O)CCc1c(C)nn(-c2ccc(Cl)cc2)c1C,36.85
15,COc1cccc(OCCNCc2c(C)nn(C)c2N(C)C)c1,-14.3
16,COC1COC2(CCN(Cc3ccco3)CC2)C1 (stereo not given),24.91
17,CC1CCN(C(=O)CN2CCC(c3n[nH]c(C4CC4)n3)CC2)CC1,-35.26
18,CS(=O)(=O)NC1CC(=O)N(c2ccccc2Cl)C1 (stereo not given),34.28
19,CCc1nnc(Nc2cc(C)nc(C3CCN(c4ccncn4)C3)n2)s1 (stereo not given),37.36
20,COc1ccc2c(ccn2CCCN)c1,-19.92
21,Cc1noc(C)c1C(=O)N1CC[C@H]2C[C@@H](c3nccs3)O[C@@H]2C1,-17.88
22,Cc1ccc(CN2C[C@@H]3COC[C@H](NS(C)(=O)=O)[C@@H]3C2)s1,8.88
23,CCN(C(C)c1cccc(O)c1)S(=O)(=O)c1cccnc1 (stereo not given),52.83
24,O=C([C@H]1C[C@H]2OCC[C@H]2N(CC2CC2)C1)N1CCCCO1,-11.4
